HP1b chromo inh – HP1-beta chromodomain-methylated histone interaction inhibition; P83916; AlphaScreen HP1-beta / biotin-H3K9me3 peptide binding; Potency, µM (doses to about 114 µM), usual class: inhibitors; actives 0.56% (n = 390,000); further: nearly all actives have a fitted effect of over 70% in size
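Compound inhibition of the preformed complex between 50 nM HP1-beta and 50 nM biotinylated H3K9me3 peptide was read by AlphaScreen. Buffer was PBS pH 7.4 with 0.01% Tween-20. Incubations ran 30 min at room temperature, with 10 ug/mL donor/acceptor beads.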
BAZ2B inh – BAZ2B (human) inhibition. Potency, µM (top dose mostly 114 µM), most hits filed as inhibitors. actives 4.4% (n = 360,000). AlphaScreen BAZ2B-H3K14Ac peptide displacement. Q9UIF8; further: nearly all actives have a fitted effect of over 60% in size
Target sequence (Q9UIF8 whole entry, looked up): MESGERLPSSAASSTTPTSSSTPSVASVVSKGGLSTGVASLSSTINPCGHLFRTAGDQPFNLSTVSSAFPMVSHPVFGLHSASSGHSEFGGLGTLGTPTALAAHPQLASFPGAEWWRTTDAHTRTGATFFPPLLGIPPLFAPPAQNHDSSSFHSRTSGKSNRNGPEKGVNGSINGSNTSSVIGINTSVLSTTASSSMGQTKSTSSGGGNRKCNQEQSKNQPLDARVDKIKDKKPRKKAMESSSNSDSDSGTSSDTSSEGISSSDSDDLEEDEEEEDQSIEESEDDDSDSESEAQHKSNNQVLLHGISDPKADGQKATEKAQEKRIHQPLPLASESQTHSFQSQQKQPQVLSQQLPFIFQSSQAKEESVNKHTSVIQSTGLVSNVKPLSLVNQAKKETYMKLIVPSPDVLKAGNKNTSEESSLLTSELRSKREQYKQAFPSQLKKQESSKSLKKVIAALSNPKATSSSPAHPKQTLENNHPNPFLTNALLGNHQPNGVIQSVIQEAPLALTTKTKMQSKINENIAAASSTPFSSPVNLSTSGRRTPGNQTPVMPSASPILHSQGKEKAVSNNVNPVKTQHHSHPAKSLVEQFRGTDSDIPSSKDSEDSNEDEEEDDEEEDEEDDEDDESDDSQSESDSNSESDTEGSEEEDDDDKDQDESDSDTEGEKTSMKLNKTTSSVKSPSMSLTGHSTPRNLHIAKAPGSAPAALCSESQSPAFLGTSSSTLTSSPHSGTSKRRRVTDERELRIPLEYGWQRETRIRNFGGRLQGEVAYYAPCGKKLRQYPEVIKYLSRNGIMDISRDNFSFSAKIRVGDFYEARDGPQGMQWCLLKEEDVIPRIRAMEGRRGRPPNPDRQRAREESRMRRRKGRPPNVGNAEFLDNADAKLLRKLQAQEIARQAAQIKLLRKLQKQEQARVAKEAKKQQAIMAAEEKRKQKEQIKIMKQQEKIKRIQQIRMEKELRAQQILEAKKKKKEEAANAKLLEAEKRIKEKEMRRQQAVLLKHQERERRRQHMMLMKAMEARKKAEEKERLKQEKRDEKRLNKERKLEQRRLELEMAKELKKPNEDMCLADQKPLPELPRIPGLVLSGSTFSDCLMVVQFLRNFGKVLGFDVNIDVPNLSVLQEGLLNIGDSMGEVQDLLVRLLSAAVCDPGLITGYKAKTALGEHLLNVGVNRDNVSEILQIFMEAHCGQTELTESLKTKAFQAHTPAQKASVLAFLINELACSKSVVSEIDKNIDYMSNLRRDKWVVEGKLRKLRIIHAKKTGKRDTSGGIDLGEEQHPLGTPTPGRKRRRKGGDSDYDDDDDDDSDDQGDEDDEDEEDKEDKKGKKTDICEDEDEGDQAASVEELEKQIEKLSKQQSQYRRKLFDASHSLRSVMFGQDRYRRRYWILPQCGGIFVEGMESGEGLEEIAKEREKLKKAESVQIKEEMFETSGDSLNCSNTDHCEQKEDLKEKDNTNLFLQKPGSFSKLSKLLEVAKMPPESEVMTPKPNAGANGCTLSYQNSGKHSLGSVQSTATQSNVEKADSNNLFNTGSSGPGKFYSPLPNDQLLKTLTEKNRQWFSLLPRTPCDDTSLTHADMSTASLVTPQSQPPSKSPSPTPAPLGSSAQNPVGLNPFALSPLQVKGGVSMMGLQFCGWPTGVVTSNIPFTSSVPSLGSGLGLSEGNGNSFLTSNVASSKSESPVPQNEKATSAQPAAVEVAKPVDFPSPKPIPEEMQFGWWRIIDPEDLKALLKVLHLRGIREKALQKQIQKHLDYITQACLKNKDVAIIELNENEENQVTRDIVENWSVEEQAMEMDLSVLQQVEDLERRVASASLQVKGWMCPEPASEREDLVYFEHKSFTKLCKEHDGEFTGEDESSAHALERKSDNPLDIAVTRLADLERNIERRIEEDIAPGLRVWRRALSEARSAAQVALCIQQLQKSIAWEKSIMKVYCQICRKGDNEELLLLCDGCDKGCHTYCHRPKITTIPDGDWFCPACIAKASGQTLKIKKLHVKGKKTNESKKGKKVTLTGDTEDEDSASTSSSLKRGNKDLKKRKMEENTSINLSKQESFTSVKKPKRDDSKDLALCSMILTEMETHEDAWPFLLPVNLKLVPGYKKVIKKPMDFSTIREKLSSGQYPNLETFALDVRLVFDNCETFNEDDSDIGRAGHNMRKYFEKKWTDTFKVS
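AlphaScreen displacement: compounds (up to 110uM) incubated 30 min at room temperature with a preformed 50 nM BAZ2B/50 nM biotinylated H3K14Ac peptide complex in PBS pH 7.4 with Tween-20. Donor and acceptor beads at 10 ug/mL final added, 20 min light-protected before reading.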
G9a inh – G9a (human) methyltransferase inhibition | Q96KQ7 | G9a H3K9 monomethylation, AlphaScreen, 2 h | Potency, µM (doses to about 102 µM), usual class: inhibitors | actives 8.8% (n = 350,000) | AID 504332; further: nearly all actives have a fitted effect of over 75% in size
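Readings reflect AlphaScreen signal from monomethyl-H3K9 antibody detection. HMT at 20 nM; substrate b-H3K9 500 nM; cofactor SAM 20 uM; 2 h RT reaction; compounds tested as titrations in qHTS with 15 min preincubation.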
JMJD2A Tudor – blocks the human JMJD2A Tudor domain | AlphaScreen JMJD2A-Tudor / H3K4me3 peptide binding | actives 4.4% (n = 390,000) | O75164 | Potency, µM (highest dose often 114 µM), most hits filed as inhibitors; further: nearly all actives have a fitted effect of over 50% in size
Sfp inh – inhibitors of Bacillus subtilis Sfp phosphopantetheinyl transferase | Potency, µM, actives largely listed as inhibitors | actives 3.5% (n = 310,000) | Q9F4F7 | Biochemical Sfp PPTase activity, qHTS;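 further: the enzyme is Sfp with the accession as filed and its product quenches rhodamine fluorescence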
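Buffer: 50 mM Hepes-Na pH 7.6, 10 mM MgCl2, 0.01% Nonidet P-40, 0.01% BSA. Enzyme 15 nM, pre-exposed to compound 15 min; substrates then added and fluorescence change tracked over 30 min.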
A number is an active result; – = inactive; ? = inconclusive; · = no result shown; [ ] = another dose, or the depositor's remark. Rows were chosen to be rich in hits. Some 12% of all compounds tested hit in one or more screens of this group. The call rests on the fitted dose curve; in most records, active means well fitted curve in the direction sought with a large enough effect; inconclusive means small, poorly fitted or top-dose-only effect, or another doubt; inactive means no such curve, though single readings can be large; an effect the other way counts as inactive or inconclusive.

SMILES	HP1b chromo inh	BAZ2B inh	G9a inh	JMJD2A Tudor	Sfp inh
O=C(Oc1ccccc1)c1cccc(N2C(=O)CCC2=O)c1	–	–	–	–	–
CCCCNC(=O)CSc1nc2cc3c(cc2c(=O)n1CCCCCC(=O)NCCc1ccc(OC)c(OC)c1)OCO3	–	–	–	–	·
CCN(CC(=O)Nc1c(F)cccc1F)C(=O)C1CC(=O)N(c2ccccc2OC)C1 (centres undefined)	–	–	·	–	–
Cc1cc(NN)nc(Cc2ccccc2)n1	–	–	–	–	50µM
CCC(C)n1ncn(-c2ccc(N3CCN(c4ccc(OCC5COC(Cn6cncn6)(c6ccc(Cl)cc6Cl)O5)cc4)CC3)cc2)c1=O (centres undefined)	–	?	?	?	–
Cc1ccsc1/C=N/n1c(C2CCCCC2)n[nH]c1=S	–	–	1.41µM	?	–
OCCN=C(c1ccccc1)C12CN3CN(CN(C3)C1)C2	–	–	–	–	–
O=S(=O)(Nc1ccc(N2CCCCC2)cc1)c1cccc2cccnc12	?	?	16µM	–	–
CC1(c2ccc(OC(F)F)cc2)NC(=O)N(CC(=O)Nc2ccc3[nH]c(=O)[nH]c3c2)C1=O (centres undefined)	–	–	56µM	–	·
CCOC(=O)c1cc(CC)sc1NC(=O)CCC(=O)O	–	–	–[12.7 µM]	?	–
N#Cc1c(N2CCOCC2)nc(-c2ccco2)c2c1CCCC2	–	–	22µM	–	45µM
CC(/C=C/c1ccccc1F)=N\NC(=O)c1ccc(Cl)cc1	–	–	–[0.501 µM]	22µM	–
COc1cc(OC)cc(C(=O)c2c(C)c(C#N)c3ccccn23)c1	–	–	–	–	–
COC(=O)c1c(NC(=S)NN2CCN(C)CC2)sc2c1CCC(C)C2 (centres undefined)	?	?	45µM	?	?
CC1CCN(C(=O)Oc2ccccc2)CC1	–	–	–	–	–
Cc1onc(-c2ccccc2)c1-c1n[nH]c(=S)n1-c1ccccc1	–	·	·	63.1µM	·
COc1ccc(C/C(C)=N/NC(=S)Nc2ccc(C)c(C)c2)cc1	–	–	28µM	32µM	–
Cc1cccc(Cn2cnc3c(NS(C)(=O)=O)c(C)c(C)cc32)c1	–	–	–	–	–
CCC(COC(=O)c1ccccc1)Oc1cc(NCc2ccccc2)c2ncn(C(C)C)c2c1 (centres undefined)	–	·	·	45µM	·
O=C(N/N=C\c1ccccn1)c1cccc(C(=O)N/N=C\c2ccccn2)n1	–	·	·	–	·
O=C(CCCN1C(=O)/C(=C/c2ccccc2)SC1=S)NCCCn1ccnc1	–	45µM	–	?	–
CCCC1=[N+](CC)CCn2c(C)ccc21	–	–	14µM	?	–
COc1ccc(Cn2nnnc2CN(Cc2cc3ccc(C)cc3[nH]c2=O)C2CCCC2)cc1	–	–	35µM	–	–
CC(=O)c1ccc(NC(=O)CCSCCC(=O)Nc2ccc(C(C)=O)cc2)cc1	–	–	?	–	–
Cc1ccc(-n2c(-c3ccccc3)n[nH]c2=S)cc1	–	?	0.891µM	2.24µM	79.4µM
SMILES	HP1b chromo inh	BAZ2B inh	G9a inh	JMJD2A Tudor	Sfp inh
Nc1nc(N)c(N=Nc2ccc(SCC(=O)O)cc2)c(=O)[nH]1	–	?	?	–	–
COc1ccc(N2CCN(C(=O)Cc3coc4cc(C)ccc34)CC2)cc1	–	39.8µM	44.7µM	–	–
COc1ccc(C2=NN(CC(=O)NCc3ccccc3Cl)C(=O)CC2)cc1	–	–	–	–	·
c1cncc(-c2nc3ccccn3c2Nc2ccc3c(c2)OCCO3)c1	–	?	?	?	–
Oc1cccc2ccc(/C=C/c3c(F)cccc3Cl)nc12	–	–	–	–	–
COc1ccc(NS(=O)(=O)c2cc(C(=O)N3CCN(C/C=C/c4ccccc4)CC3)ccc2C)cc1	–	50.1µM	14.1µM	?	·
O=C(CN1CCN(S(=O)(=O)c2ccc(F)c(Cl)c2)CC1)N1CCOCC1	–	–	1.1µM	–	·
COc1ccc(/C=C\C(=O)Oc2cccc(/C=N/NC(=O)Cc3ccc(OC)c(OC)c3)c2)cc1	–	–	–	–	–
CC1=NN(CCC#N)C(=O)/C1=C/c1ccc(N(C)C)cc1	?	·	?	–	–
CCOc1ccc2nc(N3C(=O)C(O)=C(C(=O)c4ccco4)C3c3ccco3)sc2c1 (centres undefined)	–	50µM	?	40µM	·
O=C(NC1CCCCC1)c1cnn2c(C(F)(F)F)cc(-c3ccco3)nc12	–	–	–	–	–
Cc1ccc(Cn2ncc3c(N4CCN(Cc5ccc(Cl)cc5)CC4)ncnc32)cc1	–	–	35.5µM	–	–
COc1ccc(NCC(O)COc2ccc(C(C)(C)C)cc2)cc1 (centres undefined)	?	?	?	?	–
CCOC(=O)N1CCN(C(=O)c2ccc3nc(N4CCC(C)CC4)sc3c2)CC1	–	–	–[0.0925 µM]	–	–
CC(C)(C)OC(=O)N1CCC(c2c(C(=O)NCC3CCN(C4CCCC4)C3)cnn2-c2ccccc2Cl)CC1 (centres undefined)	–	–	70.8µM	–	–
CC(NCCc1ccc(S(N)(=O)=O)cc1)C(=O)NCCc1ccc(F)cc1 (centres undefined)	?	50.1µM	–	25.1µM	–
CC(=S)c1c(C)cc2cc(C)ccn12	22µM	10µM	?	25µM	?
CCc1ccccc1NC(=O)CC(NCc1ccccc1)C(=O)O (centres undefined)	–	–	28µM	?	–
O=C(Nc1ccc(N2CCCC2)cc1)C(c1ccccc1)c1ccccc1	–	?	32µM	?	50µM
CCOc1ccc2cc(S(=O)(=O)n3ccnc3C)ccc2c1	–	–	?	–	40µM
CN(C)c1ccc(/C=N/c2cc(-c3ccccc3)nn2-c2ccccc2)cc1	–	10µM	?	?	–
COc1cc(CCC(=O)OCc2ccccc2C#N)cc(OC)c1OC	–	–	–	–	–
COC/C=C/C1=CC2=CC(=O)C(C)(OC(=O)c3ccco3)C(=O)C2=CO1 (centres undefined)	·	50µM	?	·	56µM
CCN(CC)S(=O)(=O)c1cc(NC(=O)CSc2nc3c(cc2C#N)C(=O)CC(C)(C)C3)ccc1C	–	–	–	–	–
COc1ccc(C(CCN2CCN(c3ccccc3)CC2)c2c(OC)cc(OC)c3c(-c4ccccc4)cc(=O)oc23)cc1 (centres undefined)	–	?	?	?	–
Clc1cccc(CN2CCc3c([nH]c4ccccc34)C2)c1	?	50µM	·	20µM	?
O=C(NC1CC1)c1cccc(NC(=O)c2cnn(-c3ccccc3)n2)c1	–	·	·	–	·
CCOC(=O)CCc1c(C)c2ccc(OC3CCCCC3=O)c(C)c2oc1=O (centres undefined)	–	–	–	–	–
COc1ccc(C(=O)N2CCN(C3CCC(c4ccccc4)CC3)CC2)cc1OC (centres undefined)	–	50µM	3.2µM	2.8µM	–
CCc1ccccc1NC(=O)[C@H](Cc1ccccc1)N1Cc2ccccc2C1=O	–	–	–	–	·
